This note sets out measurements from PMC3218832.

Experiment in all cases: protein binding microarray; high values mean tight binding
Common to all, as to conditions: dsDNA, one strand shown

Experiment [1] deals with RELARELA (p65 homodimer) (Homo sapiens, UniProt Q04206 1-307).
For experiment [2], the target named is p50p50 homodimer (Homo sapiens, UniProt P19838 7-356).
Experiment [3] has as its target T1, p52p52 homodimer (Homo sapiens, UniProt Q00653 4-332).
T1 sequence: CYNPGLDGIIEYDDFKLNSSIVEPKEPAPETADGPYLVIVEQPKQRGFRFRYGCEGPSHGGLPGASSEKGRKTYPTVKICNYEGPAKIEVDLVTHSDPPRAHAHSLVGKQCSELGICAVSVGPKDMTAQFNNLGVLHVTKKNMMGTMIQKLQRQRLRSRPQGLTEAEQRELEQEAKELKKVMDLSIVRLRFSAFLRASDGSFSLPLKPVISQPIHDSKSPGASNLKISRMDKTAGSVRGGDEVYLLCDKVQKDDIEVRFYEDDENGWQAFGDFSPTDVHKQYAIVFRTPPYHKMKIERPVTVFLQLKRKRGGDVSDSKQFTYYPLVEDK

For experiment [4], the target named is RELA (p65) subunit of heterodimer;p50 subunit (Homo sapiens;Homo sapiens, UniProt Q04206;P19838 1-307;7-356).
Experiment [5] deals with RELA (p65) subunit of heterodimer;p52 subunit (Homo sapiens;Homo sapiens, UniProt Q04206;Q00653 1-307;4-332).
The target in experiment [6] is RELB subunit;p50 subunit (Homo sapiens;Homo sapiens, UniProt Q01201;P19838 120-401;7-356).
In experiment [7] the target is T2, RELB subunit;p52 subunit (Homo sapiens;Homo sapiens, UniProt Q01201;Q00653 120-401;4-332).
T2 sequence 1: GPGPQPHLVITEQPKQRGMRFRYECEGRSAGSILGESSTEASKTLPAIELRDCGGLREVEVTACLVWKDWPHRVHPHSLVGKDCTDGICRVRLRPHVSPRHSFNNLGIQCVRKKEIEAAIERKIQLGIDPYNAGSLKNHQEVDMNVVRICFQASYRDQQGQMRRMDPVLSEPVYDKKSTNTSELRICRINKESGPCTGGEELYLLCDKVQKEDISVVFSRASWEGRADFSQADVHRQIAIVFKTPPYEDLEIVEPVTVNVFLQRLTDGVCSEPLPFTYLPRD
T2 sequence 2: T1 sequence

Experiment [8] has as its target C-Rel subunit;p50 subunit (Homo sapiens;Homo sapiens, UniProt Q04864;P19838 1-285;7-356).
Experiment [9] deals with T3, C-Rel subunit;p52 subunit (Homo sapiens;Homo sapiens, UniProt Q04864;Q00653 1-285;4-332).
T3 sequence 1: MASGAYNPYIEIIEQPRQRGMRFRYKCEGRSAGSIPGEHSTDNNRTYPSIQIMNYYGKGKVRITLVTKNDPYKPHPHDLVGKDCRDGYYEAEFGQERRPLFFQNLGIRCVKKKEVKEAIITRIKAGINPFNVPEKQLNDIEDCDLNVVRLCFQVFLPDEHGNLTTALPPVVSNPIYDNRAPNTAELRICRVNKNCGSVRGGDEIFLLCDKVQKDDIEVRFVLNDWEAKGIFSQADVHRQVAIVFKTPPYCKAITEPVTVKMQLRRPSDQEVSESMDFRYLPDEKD
T3 sequence 2: T1 sequence

RELA (p65) subunit of heterodimer;p50 subunit, sequence (Q04206 1-307, chain 1 of 2): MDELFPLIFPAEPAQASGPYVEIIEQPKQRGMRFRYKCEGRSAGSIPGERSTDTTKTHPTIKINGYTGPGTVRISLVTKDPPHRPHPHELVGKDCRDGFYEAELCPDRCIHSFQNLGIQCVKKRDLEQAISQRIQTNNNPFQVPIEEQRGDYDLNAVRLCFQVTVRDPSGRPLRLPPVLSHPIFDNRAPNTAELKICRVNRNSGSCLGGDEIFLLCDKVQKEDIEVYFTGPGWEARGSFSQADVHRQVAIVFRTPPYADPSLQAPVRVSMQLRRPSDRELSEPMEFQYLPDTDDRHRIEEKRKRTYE
RELA (p65) subunit of heterodimer;p50 subunit, sequence (P19838 7-356, chain 2 of 2): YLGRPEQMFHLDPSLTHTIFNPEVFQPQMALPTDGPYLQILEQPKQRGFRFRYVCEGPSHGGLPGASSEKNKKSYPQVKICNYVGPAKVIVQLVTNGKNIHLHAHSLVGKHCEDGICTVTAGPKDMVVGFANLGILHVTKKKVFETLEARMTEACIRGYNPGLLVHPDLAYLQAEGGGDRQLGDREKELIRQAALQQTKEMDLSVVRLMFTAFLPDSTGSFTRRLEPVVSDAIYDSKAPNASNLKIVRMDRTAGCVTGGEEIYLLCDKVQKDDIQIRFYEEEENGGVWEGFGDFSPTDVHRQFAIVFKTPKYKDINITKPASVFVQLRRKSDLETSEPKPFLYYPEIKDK
RELARELA (p65 homodimer), sequence (Q04206 1-307): as the sequence (Q04206 1-307, chain 1 of 2) above
p50p50 homodimer, sequence (P19838 7-356): as the sequence (P19838 7-356, chain 2 of 2) above

Regarding GAAGTGTCCCT, the binding signal is -0.0315 z-score in experiment [1]; 0.834 z-score in [2]; 0.946 z-score in [3]; 0.67 z-score in experiment [4]; 1.04 z-score in [5]; 1.07 z-score in experiment [6]. The binding signal in [7] was found to be 1.37 z-score; in experiment [8], 0.382 z-score; in [9] it was 0.65 z-score.

Consider CAAGGTATCCC, for which the binding signal is -0.591 z-score in experiment [1]; -0.9 z-score in [2]; -0.296 z-score in [3]; -0.874 z-score in experiment [4]; -0.575 z-score in experiment [5]; -0.488 z-score in [6]. For the same sequence, the binding signal was -0.446 z-score in experiment [7], -0.834 z-score in [8] and -0.451 z-score in [9].

As for GGATAGTCCCT, the binding signal worked out at 1 z-score in [1]; 1.18 z-score in [2]; 1.57 z-score in experiment [3]; 1.47 z-score in [4]; 1.43 z-score in experiment [5]; 0.994 z-score in experiment [6]. Further, the binding signal in experiment [7] was determined as 1.65 z-score; in [8] it was 1.15 z-score; in experiment [9], 1.82 z-score.

For CGGATAATCCT, the binding signal was 0.536 z-score in experiment [1]; -1.31 z-score in [2]; -0.659 z-score in experiment [3]; -1.04 z-score in experiment [4]; -0.831 z-score in [5]; -1.02 z-score in experiment [6]. Besides, the binding signal in experiment [7] is -1.08 z-score; in [8], -0.945 z-score; in [9], -0.765 z-score.

As for GAGAAGATCCC, the binding signal in experiment [1] was -0.164 z-score; in experiment [2], -0.0695 z-score; in [3], -0.271 z-score; in experiment [4] it was -0.131 z-score; in experiment [5] it was -0.161 z-score; in experiment [6], -0.259 z-score. Also, the binding signal in experiment [7] was -0.387 z-score; in experiment [8], -0.311 z-score; in [9] it was -0.307 z-score.

For the sequence GAAAGCTCCCC, the binding signal in experiment [1] is -0.0663 z-score; in [2] it was 0.67 z-score; in [3] it was 0.244 z-score; in experiment [4] it was 0.536 z-score; in [5], 0.231 z-score; in [6], 0.445 z-score. In addition, the binding signal worked out at 0.294 z-score in experiment [7], 0.317 z-score in experiment [8] and 0.189 z-score in [9].

As for AAATAAACCCT, the binding signal in experiment [1] is -0.478 z-score; in [2] it was 0.0209 z-score; in [3], 0.172 z-score; in experiment [4], -0.112 z-score; in experiment [5], 0.045 z-score; in experiment [6], -0.326 z-score. Besides, the binding signal in experiment [7] was -0.0813 z-score; in [8], -0.324 z-score; in experiment [9], -0.00628 z-score.

Regarding AGGAGTGTCCC, the binding signal in experiment [1] was determined as 1.3 z-score; in experiment [2], 0.0859 z-score; in experiment [3], 0.362 z-score; in experiment [4] it was 0.736 z-score; in [5] it was 0.372 z-score; in experiment [6] it was 0.333 z-score. Moreover, the binding signal in [7] turned out to be 0.321 z-score; in experiment [8], 0.586 z-score; in experiment [9] it was 0.486 z-score.

Turning to GAATAAGTCCC, the binding signal in experiment [1] is 0.563 z-score; in experiment [2], 1.13 z-score; in experiment [3], 0.974 z-score; in experiment [4] it was 1.43 z-score; in [5], 0.993 z-score; in experiment [6], 1.38 z-score. Further, the binding signal in experiment [7] amounted to 1.13 z-score; in experiment [8], 1.03 z-score; in experiment [9], 0.676 z-score.

On to AAAGGATCCCT, for which the binding signal in [1] was -0.446 z-score; in [2] it was -0.455 z-score; in experiment [3], -0.198 z-score; in experiment [4] it was -0.582 z-score; in [5], -0.469 z-score; in experiment [6] it was -0.388 z-score. Besides, the binding signal is -0.424 z-score in experiment [7], -0.748 z-score in [8] and -0.634 z-score in [9].

AAATACGCCCT: the binding signal is 0.0178 z-score in [1]; -0.886 z-score in experiment [2]; -0.502 z-score in experiment [3]; -0.594 z-score in experiment [4]; -0.758 z-score in [5]; -1.09 z-score in experiment [6]. The binding signal in experiment [7] was -0.751 z-score; in [8] it was -0.684 z-score; in experiment [9] it was -0.592 z-score.

With GGAAGCACCCT, the binding signal in experiment [1] was -0.312 z-score; in experiment [2] it was 0.509 z-score; in experiment [3], 0.257 z-score; in experiment [4], 0.415 z-score; in experiment [5], 0.261 z-score; in [6], -0.129 z-score. Besides, the binding signal in [7] came out at 0.214 z-score; in experiment [8], 0.0298 z-score; in experiment [9], 0.224 z-score.

In the case of GGAGTCGTCCT, the binding signal is -0.136 z-score in [1]; -1.28 z-score in [2]; -0.582 z-score in experiment [3]; -0.993 z-score in [4]; -0.875 z-score in experiment [5]; -1.03 z-score in experiment [6]. The figures for the binding signal in experiment [7], in experiment [8] and in experiment [9] were -0.714 z-score, -1.4 z-score and -0.812 z-score, respectively.

For CAGAGTGCCCT, the binding signal in experiment [1] was -0.65 z-score; in experiment [2] it was -1.13 z-score; in experiment [3], -0.629 z-score; in experiment [4], -0.784 z-score; in experiment [5], -0.964 z-score; in experiment [6] it was -0.897 z-score. The binding signal in [7] is -0.973 z-score; in experiment [8] it was -0.975 z-score; in experiment [9], -0.713 z-score.

With GAAGGTGCCCT, the binding signal in [1] was -0.528 z-score; in [2], -0.946 z-score; in experiment [3], -0.486 z-score; in experiment [4] it was -0.722 z-score; in experiment [5] it was -0.698 z-score; in [6] it was -0.821 z-score. Also, the binding signal was -0.597 z-score in experiment [7], -1.15 z-score in experiment [8] and -0.907 z-score in [9].
